Most compounds without a hit are left out; they make up all but 0.86% or so of the library.
CDC25B CDK2 inh – human CDC25B-CDK2/CyclinA binding inhibition | 94,000 compounds, 0.72% hits | z-score (test concentration not listed) | P30305+P24941 | HTRF CDC25B-CDK2/CyclinA binding, anti-His/anti-Flag; active compounds read high | AID 1259370; in the data active means z-score above about 3.2
TAR Tat displ – HIV-1 TAR-Tat binding disruption | HIV-1 TAR RNA, Tat peptide displacement FRET; active compounds read high | z-score (concentration not given with the values) | 100,000 compounds, 0.6% hits | AID 1259389; active means z-score of 3 or more in at least 2 runs
The depositor's hits bear a star; . = no result shown.

SMILES	CDC25B CDK2 inh	TAR Tat displ
CCC(O)c1nc2ccccc2n1CC(=O)N(C(C)C)C(C)C (configuration not stated)	-0.47	-1
O=C1Nc2ccc(S(=O)(=O)NCc3ccccc3)cc2C1=O	.	6.2*
Cn1c(C(=O)NCc2ccco2)cc2oc3ccccc3c21	-4.6	.
O=c1[nH]nc(-c2ncc[nH]2)c2ccccc12	-0.34	1.5
Cc1ccc(/C=C/c2nn3c(-c4ccoc4C)nnc3s2)cc1	-1.3	0.92
CSc1nc(C)cc(Nc2ccc(N3CCC(C)CC3)cc2)n1	-0.87	0.65
CCCc1cc(=O)n2nc(N3CCC(C(=O)NCCOC)CC3)sc2n1	0.48	2.5
COc1ccc(-c2nc3cc(N)ccc3o2)cc1Cl	0.13	1.6
CCN1C(=O)C2(c3ccccc31)C(C(=O)Nc1cccc(SC)c1)CC1CSCN12 (configuration not stated)	.	20*
O=C(O)CSc1ccc(F)cc1	.	0.74
CN(C)C(=O)Nc1ccc2snnc2c1	1.9	-0.37
OCCCNC(=S)Nc1ccc2nc(-c3ccccc3)c(-c3ccccc3)nc2c1	5.9*	.
O=C(O)C1C2CCC(O2)C1C(=O)Nc1cccnc1 (configuration not stated)	0.7	.
Cc1cc(O)c(C=O)c2c1C(=O)Oc1c(C)c(O)c3c(c1O2)C(O)OC3=O (configuration not stated)	.	4*
O=C(CCc1nc2sc3c(c2c(=O)[nH]1)CCCCC3)N1CCN(c2cccc(Cl)c2)CC1	.	28*
O=c1[nH]c2ccc(NCC#Cc3ccccc3)cc2[nH]1	0.12	0.85
COc1cccc(CC2C(=O)Nc3ccccc32)c1 (configuration not stated)	-0.8	-0.79
O=C(CSc1nc2ccccc2c(=O)[nH]1)NC1CCCC1	.	3.2
CCOC(=O)C1=C(C(=O)OCC)SC(=C2C(=S)C(C)(C)Nc3cc(C)ccc32)S1	17*	-0.02
CSc1sc(C(=O)NC(=O)Nc2ccc(Cl)cc2)c2c1-c1nocc1CC2	13*	.
O=c1ccc2cc(O)c(O)cc2o1	.	25*
Cc1cccc(-c2nc(CSc3nnc(C)n4c3cc3sccc34)c(C)o2)c1	.	2.5
O=C1c2cccc(O)c2C(=O)c2c(O)cccc21	.	3.1
COc1ccc(S(=O)(=O)Nc2c(-n3cnnc3)nn(C)c2C)cc1OC	-1.7	0.77
O=c1c2c3c(sc2ncn1Cc1ccccc1Cl)CCCC3	.	0.69
SMILES	CDC25B CDK2 inh	TAR Tat displ
CC(C)c1ccc(C2CC(=O)N3CN(Cc4ccccc4)CSC3=C2C#N)cc1 (configuration not stated)	5*	0.39
CN(C)CCn1c2ccccc2n2cc(-c3ccc4c(c3)OCO4)nc12	-2.4	3.5
Cc1nonc1NC(=O)Nc1ccncc1	9.2*	-0.99
CCOc1cc(CNc2ccc3[nH]c(=O)[nH]c3c2)cc(Cl)c1OCC	7.7*	-2.6
Cn1cc(-c2cc3n(n2)CCC(=O)N3CCCC(=O)NCc2ccco2)c2ccccc21	.	1.5
CCC1=Nc2cc(C(=O)NC(C)CC)ccc2Sc2ccccc21 (configuration not stated)	2.4	-0.04
N#CC1=C2SCN(C3CCCC3)CN2C(=O)CC1c1cccs1 (configuration not stated)	5.9*	1.3
COc1ccc(Cn2cc3c(-c4ccccc4)nnc-3c3cc4c(cc32)OCCO4)cc1	7.4*	-4.9
Cc1sc2ncn(CC(=O)N(C)C3CCCCC3)c(=O)c2c1S(=O)(=O)N1CCN(C)CC1	15*	-0.17
CCOc1ccc(S(=O)(=O)N(C(=O)c2ccco2)c2cc3sc(=O)oc3c3ccccc23)cc1	-0.58	0.98
CS(=O)(=N/C=C(\C#N)S(=O)(=O)c1ccc(C(F)(F)F)cn1)c1ccc(Cl)cc1 (configuration not stated)	-0.74	.
O=C1C2N=NN(Cc3ccccc3F)C2C(=O)N1c1ccc(F)cc1 (configuration not stated)	-1.3	0.59
CCOC(=O)Cc1nnc(-c2ccc(Br)cc2)o1	-2.9	3.5
C=CCSc1nnc(NC(=O)c2cc(=O)c3cc(CC)ccc3o2)s1	-0.88	9.8*
O=C(O[C@@H]1Cc2c(O)cc(O)cc2O[C@@H]1c1cc(=O)c(O)c2c(O)c(O)cc([C@H]3Oc4cc(O)cc(O)c4C[C@H]3O)c2c1)c1cc(O)c(O)c(O)c1	.	30*
COc1ccc(N2CSC3=C(C#N)C(c4cccs4)CC(=O)N3C2)cc1 (configuration not stated)	1.6	-0.62
COc1ccc(Nc2ncccc2N)cc1	13*	-1.7
COc1ccccc1C1CC(=O)N2CN(Cc3ccco3)CSC2=C1C#N (configuration not stated)	2.4	-0.77
CCOCCCNc1cc(=O)n(-c2ccccc2)nc1C(=O)OCC	.	1.3
COC(=O)c1cc(NC(=O)c2cc(OC)cc(OC)c2)cc(C(=O)OC)c1	-3.7	.

Source: PubChem (Center for Chemical Genomics, University of Michigan)
